The source made the active and inactive calls. No rule for the calls is given here.
target: Thyrotropin receptor (Homo sapiens) (UniProt P16473); test: qHTS for antagonists of the Thyroid Stimulation Hormone Receptor: Hit Validation for Inverse Agonism; details: active compounds read high
Text: The thyroid-stimulating hormone receptor (TSHR) is a member of the 7 trans-membrane-spanning receptor (7TMR) family of cell surface receptors. TSHR-mediated hyperthyroidism is important in thyroid pathology. The development of small molecule antagonists of TSHR may lead to therapeutic approaches for TSHR-mediated hyperthyroidism caused by constitutively activating mutations or stimulating auto-antibodies associated with Graves' disease. Graves' disease is the leading cause of hyperthyroidism and is caused by autoantibodies that stimulate TSHR (TsAbs) causing thyroid growth and unregulated overproduction of thyroid hormones and existing treatments have liabilities (agranulocytosis). In addition, TSHRs are known to be expressed in multiple extrathyroidal tissues including bone, brain, kidney, testis, fat and cells of the immune system but the role of the TSHR in these tissues is not clear. Therefore, TSHR antagonists/inverse agonists could be used as probes of extrathyroidal TSHR function. Finally, TSHR inverse agonists, which are a subclass of antagonists that inhibit agonist-independent (or basal or constitutive) TSHR signaling, could be used to inhibit TSH-independent signaling in patients with recurrent or metastatic thyroid cancer who are receiving thyroid hormone to suppress TSH. […]

Sequence of Thyrotropin receptor (Homo sapiens) (P16473 whole entry, looked up): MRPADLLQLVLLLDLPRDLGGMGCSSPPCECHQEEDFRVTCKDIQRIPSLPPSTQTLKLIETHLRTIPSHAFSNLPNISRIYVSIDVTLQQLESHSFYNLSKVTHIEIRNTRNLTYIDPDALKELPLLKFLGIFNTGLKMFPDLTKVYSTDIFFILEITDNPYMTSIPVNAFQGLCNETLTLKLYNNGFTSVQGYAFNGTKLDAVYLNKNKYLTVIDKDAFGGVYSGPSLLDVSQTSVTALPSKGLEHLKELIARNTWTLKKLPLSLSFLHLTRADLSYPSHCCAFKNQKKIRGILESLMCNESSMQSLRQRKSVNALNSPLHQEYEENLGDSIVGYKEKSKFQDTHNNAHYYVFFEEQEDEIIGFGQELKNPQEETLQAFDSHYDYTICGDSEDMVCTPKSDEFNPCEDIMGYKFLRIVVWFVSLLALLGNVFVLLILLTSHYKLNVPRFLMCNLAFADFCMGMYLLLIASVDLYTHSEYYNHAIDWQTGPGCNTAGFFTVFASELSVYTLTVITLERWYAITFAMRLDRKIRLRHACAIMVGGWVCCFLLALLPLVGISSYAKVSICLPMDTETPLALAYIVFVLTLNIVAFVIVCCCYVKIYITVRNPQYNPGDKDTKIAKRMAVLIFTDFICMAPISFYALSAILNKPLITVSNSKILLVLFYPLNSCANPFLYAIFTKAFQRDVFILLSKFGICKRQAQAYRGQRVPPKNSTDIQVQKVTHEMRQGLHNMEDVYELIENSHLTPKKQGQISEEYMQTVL

Row | Compound | max inhibition
1 | COC(=O)C1=C(c2ccc(-c3ccccc3)c(F)c2)C[C@@H]2CC[C@H]1N2C(=O)NCCOc1ccccc1 | 75% (active)

Reference: PubChem BioAssay AID602442 (National Center for Advancing Translational Sciences (NCATS), 2012)
